Here are results for 22 sequences from the supplement of paper PMC6555819.

The subject of this experiment is PPARg DBDmut:RXRa IVT, anti-PPARg (DBD mutation: PPARg1 K132A/R137A, NR concentration 270 nM, RXRa partner concentration 90 nM). The experiment can be described thus: PBM binding z-score (relative to random genomic background probes); higher = stronger binding; sequences stand for … in GC…GCGATTGACAGCGTAGAATGAAGG
An outline of the steps:
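Random background probes are the reference for binding z-scores. These scores derive from regression-normalized fluorescence on custom Agilent 4×180K protein-binding microarrays incubated 1 h with ligand-free nuclear receptor dimers. Binding was detected with antibodies against each partner (one per run).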
For CCTTGCGGGTCACGAGGTTATAGCACGACGAGCG, the PBM binding z-score turned out to be 3.45. In turn, TCGAGTAGGTTACCAATGGGGCTTTCAGCTTTCT gave a PBM binding z-score of -0.964. In the case of CGTCCAAGGACAAGGTCAGTGAAAGAGACTCGAA it was -0.797. Next, ATCTCTAGGTAAGACTCAGTTCAGAGAAGAACGC: 1.58; TCTTGTAGATCAACAGGAGGTTAAGAAAGATCGA: 0.392. In the case of CCAGACAGGTGAGAAGGTAACTCAACCTCGATTA it was 0.229; in that of CTACCAAGGTGAGCAAGGTCGTTGATTACTATTC, -0.318.

The sequence AGTCAAAGTACACTAGGTAACGTAAGATTCAGCT returned a PBM binding z-score of 0.868.

With CGAACTAGGTCAGAAAAGGACAGTGAAGGATGAT, the PBM binding z-score was 2.3. Next, TCATATAGGTAAATGCTAGCTGAAAGTCCGATCT: 0.625; TTACTAAGGTGAGCTGAGGTCGTTGATCCAACTC: 0.501. Next, ACTAGCAGGCCAAGTTTGGGTTACTCAAACAAAG: -1.56; TTACCAAGGTGAGCTGAGGACGTTGATCCAACTC: -0.327; ATCTCTAGGTAAAAGTTCAATGAATCCCGAGGAT: 1.95.

The sequence GTACCAAGGTGAATGGGTCGTTGATGAGTAGGCG returned a PBM binding z-score of 0.0637. In the case of CAGCCTAGGTCAGGGCCAGTATCGGAGGAACGTT it was -1.42; in that of CAAACTAGGTCAGGAGGTCAAAGTCCGCTTCCCG, 2.42. In the case of TAGCCTAGGTCATTCGGGCCAGTATAGTGTCGGC it was -0.115. ACAGACAGGCGAGTGAAGGTAACTCAGCTGGACG returned a PBM binding z-score of 0.466. In turn, GGAACCAGGGCATTCGAGTTGATAGCATGGCGAT displayed a PBM binding z-score of -0.295.

Turning to ATATGTAGGTTATCGGGTCAGTCAGTTTGCGCAT, the PBM binding z-score is 4.15. In the case of CCTTACGGGTCACTGACAGGTTATATCATTTGGA it was 1.37.
